Compound activity deposited in PubChem BioAssay by National Center for Advancing Translational Sciences (NCATS).
KB-3-1 tox – qHTS assay for MDR1-selective chemotherapeutics: Primary screen using the parental adenocarcinoma cell KB-3-1. KB-3-1 viability, CellTiter-Glo ATP luminescence, 72 h. Potency, µM (top dose mostly 46.1 µM), usual class: cytotoxic. 1.4% of 400,000 active; also: % is scaled to controls: 0 for no effect and ±100 for the full control effect; nearly all actives have a fitted effect of over 60% in size
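Using CellTiter-Glo luminescence, growth of non-resistant KB-3-1 adenocarcinoma cells is assessed 72 h after pin-tool compound addition at 37 °C. Normalized responses across the concentration series yield fitted curves.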
KB-V1 MDR tox – qHTS assay for MDR1-selective chemotherapeutics: Primary screen using the drug-selected MDR subline cells KB-V1; KB-V1 MDR cells viability, CellTiter-Glo, 72 h; Potency, µM (doses to about 46.1 µM), usual class: cytotoxic; 3.4% of 400,000 active; also: % is scaled to controls: 0 for no effect and ±100 for the full control effect; nearly all actives have a fitted effect of over 60% in size
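Potencies derive from concentration-effect curves fitted to normalized luminescence (CellTiter-Glo) of KB-V1 cells treated for 72 h at 37 degrees C in phenol-red-free DMEM containing 10% FBS.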
SW480 rereplic – A quantitative high throughput screen for small molecules that induce DNA re-replication in SW480 colon adenocarcinoma cells | SW480 DNA re-replication, Hoechst DNA content imaging, 48 h | Potency, µM (top dose mostly 46.1 µM), for inactives: top-dose re-replication activation, hits mostly activators | 1.8% of 340,000 active; also: % of control where 0% means no effect; nearly all actives have a fitted effect of over 55% in size
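Cells (250 per well) received 23 nL compound or DMSO by pin tool and were kept 48 hr at 37 C, 5% CO2. Nuclei were then stained with Hoechst for 40 min and scanned for DNA content.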
MCF10A rereplic – A quantitative high throughput screen for small molecules that induce DNA re-replication in MCF 10a normal breast cells | MCF 10A DNA re-replication, Hoechst nuclear intensity, 48 h | Potency, µM (titrated, usually from 46.1 µM), for the others: top-dose activity, positive = re-replication, actives largely listed as activators | 2.9% of 350,000 active; also: % of control where 0% means no effect; nearly all actives have a fitted effect of over 50% in size
ELG1 repair inh – qHTS screen for small molecules that inhibit ELG1-dependent DNA repair in human embryonic kidney (HEK293T) cells expressing luciferase-tagged ELG1; HEK293T ELG1-luciferase reporter, luminescence, 16 h; DNA damage induced by 5-fluorouridine; Potency, µM (titrated, usually from 46.1 µM), for the others: at the highest dose activity change, negative = inhibition, usual class: inhibitors; 2.3% of 330,000 active; AID 504467, 2011; also: % is scaled to controls: 0 for no effect and ±100 for the full control effect; nearly all actives have a fitted effect of over 55% in size
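DMSO vehicle served as the neutral condition. Each well held 2,000 cells given 5-fluorouridine plus compound; after 16 hr at 37 °C/5% CO2, ONE-Glo was added and luciferase measured 30 min later.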
An asterisk follows results filed as active; [ ] = dose if it differs, or a comment. An excerpt weighted towards active compounds, which were near 8.1% of everything screened. Calls follow the shape of the dose curve; as a rule, active = well fitted curve in the direction sought with a large enough effect; inconclusive = small, poorly fitted or top-dose-only effect, or another doubt; inactive = no such curve, though single readings can be large; an effect the other way counts as inactive or inconclusive. Potency is read from the fitted curve at half-maximal effect.

What do the screens show for `O=C(N/N=C/c1ccc(-c2ccc([N+](=O)[O-])cc2)o1)[C@H]1C[C@@H]1c1ccccc1`?
KB-3-1 tox: inactive; KB-V1 MDR tox: inactive; SW480 rereplic: 8.2µM*; MCF10A rereplic: 23µM*; ELG1 repair inh: -16%

How did O=C(N/N=C/c1cccnc1)c1cc(-c2ccccc2OCc2ccccc2)n[nH]1 do in these assays?
KB-3-1 tox: inconclusive; KB-V1 MDR tox: inconclusive; SW480 rereplic: inconclusive; MCF10A rereplic: 15µM*; ELG1 repair inh: inconclusive

How did C/C(=N\Nc1ncc(Br)cn1)c1cccc([N+](=O)[O-])c1 do in these assays?
KB-3-1 tox: inactive; KB-V1 MDR tox: inactive; SW480 rereplic: 5%; MCF10A rereplic: 0%; ELG1 repair inh: 2%

How did Cc1ncc([N+](=O)[O-])n1CCOC(=O)NC(NCc1ccccc1Cl)C(Cl)(Cl)Cl (stereo not given) do in these assays?
KB-3-1 tox: inconclusive; KB-V1 MDR tox: 7.3µM*; SW480 rereplic: inconclusive; MCF10A rereplic: 25%; ELG1 repair inh: 0%

How did CC(C)(C)CC(C)(C)NCC(O)COc1ccc2c(c1)CCC2 (stereo not given) do in these assays?
KB-3-1 tox: 21µM*; KB-V1 MDR tox: inconclusive; SW480 rereplic: inconclusive; MCF10A rereplic: inconclusive

What do the screens show for `COc1cc(C2Nc3ccccc3C(=O)N2c2ccccc2)c(Br)cc1OCC(=O)O` (stereo not given)?
KB-3-1 tox: inactive; KB-V1 MDR tox: inactive; SW480 rereplic: 23µM*; MCF10A rereplic: -6%; ELG1 repair inh: 9%

Results for NC(=O)CCN1CCN(C(=O)c2ccc3nc(Cc4cccc(Cl)c4)oc3c2)CC1 ?
SW480 rereplic: -2%; MCF10A rereplic: inconclusive; ELG1 repair inh: 6%

How did Cc1cccc2cc(CN(Cc3cccs3)Cc3nnnn3Cc3ccccc3)c(=O)[nH]c12 do in these assays?
KB-3-1 tox: inactive; KB-V1 MDR tox: inactive; SW480 rereplic: 1%; MCF10A rereplic: 18%; ELG1 repair inh: 18µM*

What do the screens show for `O=C(Nc1sc2c(c1C(=O)O)CCCCC2)c1ccccc1F`?
KB-3-1 tox: 12µM*; KB-V1 MDR tox: inactive; SW480 rereplic: 7%; MCF10A rereplic: 13%; ELG1 repair inh: 11%

Results for COc1ccc(-c2cc(C(F)(F)F)nc(SCC(=O)NCc3cnn(C)c3C)n2)cc1OC ?
KB-3-1 tox: inconclusive; KB-V1 MDR tox: 9.2µM*; SW480 rereplic: 14%; MCF10A rereplic: -1%; ELG1 repair inh: -12%

How did COc1ccc(NC(=O)c2cc(C3CCCCN3S(=O)(=O)c3ccccc3)on2)c(C)c1 (stereo not given) do in these assays?
KB-3-1 tox: inactive; KB-V1 MDR tox: inactive

What do the screens show for `Cc1cccc(NC(=O)C2C3C=CC(O3)C2C(=O)O)c1C` (stereo not given)?
KB-3-1 tox: inactive; KB-V1 MDR tox: inactive; SW480 rereplic: -4%[1.84 µM]; MCF10A rereplic: -28%; ELG1 repair inh: 21%

What do the screens show for `Cc1cc(C)cc(NC(=O)N2CCC(N3CCCCC3)CC2)c1`?
KB-3-1 tox: inactive; KB-V1 MDR tox: inactive

What do the screens show for `Nc1c(C(=O)CSc2nc3ccccc3o2)c(=O)[nH]c(=O)n1C1CC1`?
KB-3-1 tox: 1.3µM*; KB-V1 MDR tox: inactive; SW480 rereplic: 15%; MCF10A rereplic: inconclusive; ELG1 repair inh: inconclusive

What do the screens show for `CC(C)(C)OC(=O)CC[C@@H](C(=O)NCCCCCCCCCCC(=O)N1CCN(C(=O)OC(C)(C)C)CC1)n1cc(CCCCCNC(=O)OC(C)(C)C)nn1`?
KB-3-1 tox: inactive; KB-V1 MDR tox: inactive; SW480 rereplic: inconclusive; MCF10A rereplic: inconclusive; ELG1 repair inh: -21%

What do the screens show for `O=C(CN1c2cccc3cccc(c23)S1(=O)=O)NCCc1ccc(F)cc1`?
KB-3-1 tox: inactive; KB-V1 MDR tox: inactive; SW480 rereplic: -14%; MCF10A rereplic: -2%; ELG1 repair inh: 0%

How did CCCCSc1nnc([C@H](C)NC(=O)OC(C)(C)C)o1 do in these assays?
KB-3-1 tox: inactive; KB-V1 MDR tox: 13µM*; SW480 rereplic: -3%; MCF10A rereplic: 16%; ELG1 repair inh: 3%

What do the screens show for `COC(=O)c1ccc(CNC(=O)Cn2cnc(C(=O)Nc3ccc(C)c(C)c3)n2)cc1`?
KB-3-1 tox: inactive; KB-V1 MDR tox: inactive; SW480 rereplic: 3%; MCF10A rereplic: inconclusive; ELG1 repair inh: inconclusive

Results for CCOc1ccccc1NC(=O)c1sc2nc(C)cc(C)c2c1N ?
KB-3-1 tox: inactive; KB-V1 MDR tox: inactive

How did CCCCCn1ccc(=N)cc1 do in these assays?
KB-3-1 tox: inactive; KB-V1 MDR tox: inactive; SW480 rereplic: 4%; MCF10A rereplic: -2%; ELG1 repair inh: inconclusive

Results for CC(C)(C)C1CCc2onc(C(=O)Nc3ccc4c(c3)OCO4)c2C1 (stereo not given) ?
KB-3-1 tox: inactive; KB-V1 MDR tox: inactive; SW480 rereplic: -16%; MCF10A rereplic: inconclusive; ELG1 repair inh: 0%

Results for Cc1c(NC(=O)C(C)Oc2ccc(Br)cc2Cl)c(=O)n(-c2ccccc2)n1C (stereo not given) ?
KB-3-1 tox: inactive; KB-V1 MDR tox: inconclusive; SW480 rereplic: -4%; MCF10A rereplic: 3%; ELG1 repair inh: 5%

How did Cc1[nH]c2ccccc2c1/C=N/NC(=O)c1cc(-c2ccncc2)nc2ccccc12 do in these assays?
KB-3-1 tox: inconclusive; KB-V1 MDR tox: inactive; SW480 rereplic: 13µM*; MCF10A rereplic: inconclusive; ELG1 repair inh: inconclusive

What do the screens show for `COc1ccccc1[C@H]1C(c2cccc(C)c2)=NN(c2ccccc2)[C@@H]1CO`?
KB-3-1 tox: inactive; KB-V1 MDR tox: inactive; SW480 rereplic: 0.33µM*; MCF10A rereplic: inconclusive; ELG1 repair inh: -25%

What do the screens show for `COc1cc2c[n+](C)c3c4ccccc4ccc3c2cc1OC`?
KB-3-1 tox: 9.2µM*; KB-V1 MDR tox: inconclusive; SW480 rereplic: inconclusive; MCF10A rereplic: -8%

Results for C/C(=N\NC(=S)Nc1cc(S(=O)(=O)N2CCOCC2)ccc1Cl)c1ccc(N2CCOCC2)cc1 ?
KB-3-1 tox: inactive; KB-V1 MDR tox: inactive; SW480 rereplic: 2%; MCF10A rereplic: 3%; ELG1 repair inh: inconclusive

How did CC(=O)[C@@]1(O)C(C)CC2C3C=C(C)C4=Cc5c(cnn5-c5ccccc5)C[C@]4(C)C3C(O)C[C@@]21C (stereo not given in full) do in these assays?
KB-3-1 tox: inconclusive; KB-V1 MDR tox: inconclusive; SW480 rereplic: 8.2µM*; MCF10A rereplic: 15µM*; ELG1 repair inh: inconclusive

What do the screens show for `Nc1nc(Nc2ccc(Cl)cc2)nc2ccccc12`?
KB-3-1 tox: inactive; KB-V1 MDR tox: 18µM*; SW480 rereplic: -7%; MCF10A rereplic: 27%; ELG1 repair inh: inconclusive

Results for CCOC(=O)CSc1nnc2c3ccccc3n(CC)c2n1 ?
KB-3-1 tox: inactive; KB-V1 MDR tox: inactive; SW480 rereplic: -10%; MCF10A rereplic: inconclusive; ELG1 repair inh: -4%
